# Screens as filed in PubChem BioAssay.
# In the library only some 6.7% were active in any assay of this set; here they are far more common.
# Pf Dd2 growth – P. falciparum Dd2 growth inhibitors, primary screen, SYBR Green fluorescence, single dose replicates | 72 h; active compounds read low | activity change, % at 10 µM | 94,000 compounds, 2.3% hits; in the data active = activity change below about -80%; inconclusive = no clear call, values can overlap the other calls
# T cruzi growth-1 – T. cruzi intracellular proliferation inhibitors, primary screen, cell-based, beta-gal Tulahuen parasites, NIH3T3 host, luminescence; 77,000 compounds, 5.9% hits; inhibition, % at 8.34 µM; T. cruzi beta-gal in NIH3T3, GalScreen luminescence, 90 h;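 active = mean inhibition above about 93%, with at least 55% of replicates each passing it, limit read from the data, passing the limit was not always enough; inconclusive = only one of those two conditions holds; inactive = neither condition holds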
# C diff growth – C. difficile growth inhibitors, primary screen, HTS | 86,000 compounds, 0.25% hits | Clostridium difficile clinical isolate growth, OD600, 24 h; active compounds read low | growth activity, negative = inhibition, % at 16 µg/mL (by protocol) | AID 1259249, 2017;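 active = mean growth activity at or below -80% and every replicate also at or below -80%; inconclusive = mean at or below -80% but some replicate above -80%; inactive = mean growth activity above -80%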
# T cruzi growth-2 – T. cruzi intracellular proliferation inhibitors, confirmation, cell-based, NIH3T3 host, beta-gal parasite, luminescence, cherry-pick; inhibition, % at 8.35 µM; T. cruzi beta-gal in NIH3T3, GalScreen luminescence, 90 h; 5,600 compounds, 72% hits; shares compounds with T cruzi growth-1;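 active = mean replicate inhibition above about 95% and at least 55% of replicates individually reaching it, limit read from the data; inconclusive = only one of the two criteria is met; inactive = neither criterion is met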
# T cruzi growth-3 – inhibitors of intracellular T. cruzi replication, confirmation, NIH3T3 host cells, beta-gal parasites, cherry-pick, set 2; shares compounds with T cruzi growth-1; inhibition, % at 2.09 µM; 5,600 compounds, 21% hits; T. cruzi beta-gal in NIH3T3, GalScreen luminescence, 90 h;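 active = mean inhibition above about 95%, with at least 55% of replicates also reaching it, limit read from the data; inconclusive = meets just one of the two conditions; inactive = meets neither condition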
# 3T3 cytotox – cytotoxicity in mouse NIH/3T3 fibroblasts, confirmation, cytotoxicity control for T. cruzi proliferation inhibitor project, cell-based, cherry-pick, single point | NIH/3T3 viability, CellTiter-Glo ATP luminescence, 90 h | 5,600 compounds, 14% hits | cytotoxicity (signal decrease), % at 8.35 µM | shares compounds with T cruzi growth-1;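 active = mean signal decrease across replicates above about 35% based on untreated-well scatter, with enough replicates individually passing, limit read from the data; inconclusive = no rule stated though some were filed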
# 3T3 cytotox 2 – NIH/3T3 fibroblast cytotoxicity, confirmation, cytotoxicity control, cell-based, cherry-pick, single point, set 2 | NIH/3T3 viability, CellTiter-Glo ATP luminescence, 90 h | shares compounds with T cruzi growth-1 | inhibition, % at 24.9 µM | 5,600 compounds, 56% hits;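 active = mean loss of cell viability signal at or above a set limit, and enough replicates individually reaching it; inconclusive = meets only the mean limit or only the replicate share; inactive = meets neither condition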
# Numbers stand for hits; . = inactive; ? = inconclusive; / = no result shown.
SMILES,Pf Dd2 growth,T cruzi growth-1,C diff growth,T cruzi growth-2,T cruzi growth-3,3T3 cytotox,3T3 cytotox 2
C[C@@H]1CN([C@H](C)CO)C(=O)CCCn2nncc2CO[C@@H]1CN(C)Cc1ccc(Cl)c(Cl)c1,.,.,.,/,/,/,/
CN(C)CCCNC(=O)[C@@H]1[C@@H](CO)[C@@H]2Cn3c(ccc(-c4ccccc4)c3=O)[C@H]1N2C(=O)CC1CC1,/,.,.,/,/,/,/
N#C[C@H]1[C@H](c2ccc(C#CCC3CCCC3)cc2)[C@@H](CO)N1C(=O)CN1CCOCC1,.,.,.,/,/,/,/
CCS(=O)(=O)N1CCCCN2[C@H](CO)[C@H](c3ccc(-c4ccc(C#N)cc4)cc3)[C@H]2C1,.,114,.,96,.,.,52
COc1ccc(NC(=O)N(C)C[C@H]2Oc3ccc(NC(=O)c4ccncc4)cc3C(=O)N([C@@H](C)CO)C[C@@H]2C)cc1,.,.,.,/,/,/,/
C[C@H]1CCCCO[C@H](CN(C)C(=O)Nc2ccc(C(F)(F)F)cc2)[C@@H](C)CN([C@@H](C)CO)C(=O)c2cc(NC(=O)Nc3ccc(C(F)(F)F)cc3)ccc2O1,.,117.7,.,108.6,106.6,.,.
CCCNC(=O)N(C)C[C@@H]1Oc2ncc(C#Cc3ccccc3F)cc2C(=O)N([C@H](C)CO)C[C@H]1C,.,107,.,97,.,.,43
C[C@@H]1CCCCO[C@@H](CN(C)S(=O)(=O)c2ccc(Cl)cc2)[C@H](C)CN([C@@H](C)CO)C(=O)c2cc(NC(=O)C3CCCCC3)ccc2O1,.,105.8,.,105.3,.,.,42.4
C[C@@H]1CN([C@@H](C)CO)C(=O)c2cc(NS(=O)(=O)c3ccc(F)cc3)ccc2O[C@H]1CN(C)Cc1ccc(Cl)c(Cl)c1,.,?,.,105.1,.,.,103.7
COc1ccc(-c2ccc([C@@H]3[C@@H](CO)N4CCCCN(C(=O)c5ccc(F)cc5)C[C@H]34)cc2)cc1,.,122.8,.,?,.,.,56.9
N#C[C@@H]1[C@@H](c2ccc(-c3cncnc3)cc2)[C@H](CO)N1C(=O)C1CCOCC1,.,99.6,.,.,.,.,.
C[C@@H]1CN([C@@H](C)CO)C(=O)c2cc(NC(=O)c3ccncc3)ccc2O[C@@H](C)CCCCO[C@@H]1CN(C)Cc1ccc2c(c1)OCO2,.,.,.,/,/,/,/
COc1ccc(CN(C)C[C@@H]2OCCCC[C@@H](C)Oc3ccc(NC(=O)Nc4ccc(F)cc4)cc3C(=O)N([C@H](C)CO)C[C@@H]2C)cc1,.,.,.,/,/,/,/
C[C@H](CO)N1C[C@H](C)[C@@H](CN(C)Cc2ccncc2)Oc2cc(-c3ccccc3F)ccc2S1(=O)=O,.,114,.,96,100,59,98
C[C@H]1CN([C@@H](C)CO)C(=O)Cc2cc(NC(=O)NC3CCCCC3)ccc2O[C@H]1CN(C)C(=O)Nc1cccc2ccccc12,.,.,.,/,/,/,/
C[C@@H]1CN([C@@H](C)CO)C(=O)c2cc(NC(=O)Nc3cccc4ccccc34)ccc2O[C@@H](C)CCCCO[C@H]1CN(C)Cc1ccc(C(=O)O)cc1,.,.,.,/,/,/,/
CC(=O)N1[C@H](C(=O)NC2CCC2)[C@@H](CO)[C@@H]2Cn3c(ccc(-c4ccccc4)c3=O)[C@@H]21,.,.,.,/,/,/,/
CCS(=O)(=O)N1CCCCN2[C@H](CO)[C@H](c3ccc(C#Cc4ccccc4OC)cc3)[C@H]2C1,.,.,.,/,/,/,/
C[C@H]1CCCCO[C@H](CN(C)C(=O)Nc2ccc(C(F)(F)F)cc2)[C@@H](C)CN([C@@H](C)CO)C(=O)c2cc(NC(=O)Cc3ccccc3)ccc2O1,-89.1,?,.,101.1,113.1,.,.
C[C@H](CO)N1C[C@H](C)[C@H](CN(C)C(=O)Cc2ccncc2)Oc2ncc(C3=CCCC3)cc2C1=O,.,.,.,/,/,/,/
CN1[C@@H]2Cn3c(ccc(-c4ccc(F)cc4)c3=O)[C@H]1[C@@H](C(=O)N1CCCCC1)[C@@H]2CO,/,.,.,/,/,/,/
Cc1ccccc1-c1ccc2c(c1)O[C@@H](CN(C)Cc1ccncc1)[C@@H](C)CN([C@@H](C)CO)S2(=O)=O,.,.,.,/,/,/,/
